In PubChem BioAssay (NCATS):
Inconclusive results are not listed. Unless noted, the call rests on the fitted dose curve; in most records, active means well fitted curve in either direction with a large enough effect (not every such curve was filed as active); inconclusive means small, poorly fitted or top-dose-only effect, or another doubt; inactive means flat fitted curve, though single readings scatter.

Key:
[1] = AP1 Signaling Pathway (AID 357); conditions: ME-180 AP-1-bla reporter, EGF-induced, beta-lactamase ratio, 5 h; at 17.2 µM (top of the series) unless noted;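 further: ME-180 reporter cells stimulated with EGF at its EC50 level; on the % scale 0 is the no-effect control and ±100 the full control effect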
In short: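 Titration-series screen for positive or negative modulators of EC50 EGF-induced signaling in ME-180 cells carrying an AP-1-driven beta-lactamase reporter. After 5 hours at 37 degrees Celsius, CCF4 460nm/530nm emission ratio gave %Activity; AC50 values derived.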

[2] = NFAT Signaling Pathway (AID 444); conditions: Jurkat NFAT-bla M1, carbachol, beta-lactamase ratio, 5 h; at 17.2 µM (top of the series) unless noted;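 further: carbachol stimulus at about its EC50 of 1 µM final; on the % scale 0 is the no-effect control and ±100 the full control effect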
In short: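 Read-out: CCF4 FRET ratio (460 nm/530 nm) after 1 h RT dye loading, used for %activity and AC50 from titration series. Cells: Jurkat NFAT-β-lactamase/M1 line, treated with compound plus 1 uM carbachol for 5 h, 37 °C.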

[3] = Stat Signaling Pathway (AID 446); conditions: ME-180 SIE beta-lactamase reporter, IL-6 stimulated, 5 h; at 17.2 µM (top of the series) unless noted;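 further: ME-180 cervical cancer cells given 40 pM IL-6 alongside compound; SIE-controlled beta-lactamase reporter measured as 460/530 nm FRET emission ratio; on the % scale 0 is the no-effect control and ±100 the full control effect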
In short: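 ME-180 cells carrying a SIE-driven beta-lactamase reporter are stimulated with 40 pM IL-6 for 5 h at 37C in the presence of compound. The 460/530 nm FRET substrate ratio is read after 2.5 h at RT. Data are normalised to 300 pM IL-6 and to 125 nM JAK inhibitor controls.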

[4] = molecular target: Glucocorticoid receptor (Homo sapiens) (UniProt P04150); test: GR-GFP Redistribution (AID 450;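 active means compounds whose dose series gives a full or clear partial fitted curve of increased nuclear translocation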; further: potency means the concentration at half of the fitted maximal effect)
Chain of Glucocorticoid receptor (Homo sapiens) (P04150 whole entry, looked up): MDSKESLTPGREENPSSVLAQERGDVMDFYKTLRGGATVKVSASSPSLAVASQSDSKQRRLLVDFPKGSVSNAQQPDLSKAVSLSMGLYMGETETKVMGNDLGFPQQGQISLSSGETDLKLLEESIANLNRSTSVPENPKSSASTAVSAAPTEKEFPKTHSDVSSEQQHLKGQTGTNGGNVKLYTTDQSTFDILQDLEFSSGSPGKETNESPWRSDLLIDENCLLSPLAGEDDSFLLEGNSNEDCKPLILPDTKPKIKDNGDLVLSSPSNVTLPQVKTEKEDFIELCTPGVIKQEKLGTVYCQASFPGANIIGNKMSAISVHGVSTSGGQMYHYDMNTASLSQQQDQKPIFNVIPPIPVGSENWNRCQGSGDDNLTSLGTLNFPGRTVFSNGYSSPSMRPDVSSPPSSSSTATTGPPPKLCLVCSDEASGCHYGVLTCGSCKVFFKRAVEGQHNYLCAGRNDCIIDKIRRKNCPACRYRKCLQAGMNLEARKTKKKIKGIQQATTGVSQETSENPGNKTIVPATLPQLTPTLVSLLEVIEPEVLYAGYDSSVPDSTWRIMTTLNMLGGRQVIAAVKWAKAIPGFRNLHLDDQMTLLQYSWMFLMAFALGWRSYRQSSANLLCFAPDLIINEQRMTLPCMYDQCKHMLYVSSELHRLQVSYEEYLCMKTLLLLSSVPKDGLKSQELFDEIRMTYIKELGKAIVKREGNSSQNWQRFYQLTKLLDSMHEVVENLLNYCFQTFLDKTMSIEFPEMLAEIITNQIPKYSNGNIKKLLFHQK

CCN(CC)C(=O)CSC1=C(C#N)C(c2ccco2)C(C(=O)OCCOC)=C(C)N1 (stereo not given)
inactive: activity change, negative = inhibition [1] -10.6% | activity change, negative = inhibition [2] -0.498% | activity, negative = inhibition [3] 2.75% | Potency [4] > 20.6 µM

CC(O)Cn1ccccc1=N (stereo not given)
inactive: activity change, negative = inhibition [1] -4.75% | activity change, negative = inhibition [2] 25.6% | activity, negative = inhibition [3] 3.45% | Potency [4] > 20.6 µM

COc1ccc(OC)c(C2C(C(=O)c3ccco3)=C(O)C(=O)N2CCCN2CCOCC2)c1 (stereo not given)
inactive: activity change, negative = inhibition [1] 11.5% | activity change, negative = inhibition [2] 0.311% | activity, negative = inhibition [3] -6.98% | Potency [4] > 20.6 µM

CCC1=Nc2ccccc2NC2=C1C(=O)CCC2
inactive: activity change, negative = inhibition [1] 16.1% | activity change, negative = inhibition [2] -0.948% | activity, negative = inhibition [3] -3.13% | Potency [4] > 20.6 µM

O=C1CC(c2ccco2)CC(O)=C1C=Nc1cc(Cl)ccc1O (stereo not given)
inactive: activity change, negative = inhibition [1] -23.8% | activity change, negative = inhibition [2] -1.32% | activity, negative = inhibition [3] -10.9% | Potency [4] > 20.6 µM

c1ccc(-c2nn3c(C4CCCCC4)nnc3s2)cc1
inactive: activity change, negative = inhibition [1] -19.5% | activity change, negative = inhibition [2] -5.79% | activity, negative = inhibition [3] 18.2% | Potency [4] > 20.6 µM

CCCOc1ccc(-c2nnc(N)s2)cc1
inactive: activity change, negative = inhibition [1] 9.15% | activity change, negative = inhibition [2] 2.03% | activity, negative = inhibition [3] 5.95% | Potency [4] > 20.6 µM

COC(=O)[C@@H](N)Cc1ccc(O)cc1
inactive: activity change, negative = inhibition [1] -11% | activity change, negative = inhibition [2] -26% | activity, negative = inhibition [3] -6.81% | Potency [4] > 20.6 µM

COCc1[nH]nc2c1C(c1ccnc3ccccc13)C(C#N)=C(N)O2 (stereo not given)
inactive: activity change, negative = inhibition [1] -7.4% | activity change, negative = inhibition [2] 17.7% | activity, negative = inhibition [3] -1.49% | Potency [4] > 20.6 µM

COc1cccc(OC)c1-c1nn2c(-c3ccccc3Cl)nnc2s1
inactive: activity change, negative = inhibition [1] -22.5% | activity change, negative = inhibition [2] -8.73% | activity, negative = inhibition [3] -3.22% | Potency [4] > 20.6 µM

CCOC(=O)C(C)c1nc2ccccc2[nH]c1=O (stereo not given)
inactive: activity change, negative = inhibition [1] 3.01% | activity change, negative = inhibition [2] -0.784% | activity, negative = inhibition [3] 4.12% | Potency [4] > 20.6 µM

COc1cc(N2C(=O)CSC23C(=O)Nc2ccccc23)cc(OC)c1OC (stereo not given)
inactive: activity change, negative = inhibition [1] 14.9% | activity change, negative = inhibition [2] 18.9% | activity, negative = inhibition [3] -2.69% | Potency [4] > 20.6 µM

CC1(C)NC(=O)N(CC(O)COc2cc3ccccc3cc2C(=O)N2CCCCC2)C1=O (stereo not given)
inactive: activity change, negative = inhibition [1] -6.63% | activity change, negative = inhibition [2] 8.86% | activity, negative = inhibition [3] -3.07% | Potency [4] > 20.6 µM

CC1(C)CC(=O)C=C(NCCO)C1
inactive: activity change, negative = inhibition [1] 20.8% | activity change, negative = inhibition [2] 2.7% | activity, negative = inhibition [3] 12.6% | Potency [4] > 20.6 µM

COc1cccc(C2=CC(c3ccccc3)n3nnnc3N2)c1 (stereo not given)
inactive: activity change, negative = inhibition [1] -3.96% | activity change, negative = inhibition [2] -25.6% | activity, negative = inhibition [3] -10.3% | Potency [4] > 20.6 µM

COc1nc(NS(=O)(=O)c2ccc(C)cc2)nc(C)c1Cl
inactive: activity change, negative = inhibition [1] 6.72% | activity change, negative = inhibition [2] -25.4% | activity, negative = inhibition [3] -5.69% | Potency [4] > 20.6 µM

CN(C)CCCN(CCCNC(=O)/C=N/O)Cc1ccccc1
inactive: activity change, negative = inhibition [1] -5.3% | activity change, negative = inhibition [2] -11.6% | activity, negative = inhibition [3] 17.4% | Potency [4] > 20.6 µM

CC(=O)c1cccc(N=C2NC(=O)C(CO)(CO)S2)c1
inactive: activity change, negative = inhibition [1] 3.54% | activity change, negative = inhibition [2] -3.93% | activity, negative = inhibition [3] 4.42% | Potency [4] > 20.6 µM

Cc1ccc(S(=O)(=O)N(CC(O)CN(C)C)c2ccccc2)cc1 (stereo not given)
inactive: activity change, negative = inhibition [1] 6.2% | activity change, negative = inhibition [2] -0.131% | activity, negative = inhibition [3] 7.64% | Potency [4] > 20.6 µM

COC(=O)CC1SC(=O)NC1=O (stereo not given)
inactive: activity change, negative = inhibition [1] 6.96% | activity change, negative = inhibition [2] 5.58% | activity, negative = inhibition [3] 7.23% | Potency [4] > 20.6 µM
